Measurements: PubChem BioAssay (NCI)
About 83,000 compounds went through this panel and 20% of them were active in at least one assay; those are over-represented in the sample as a whole.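 Results are percent growth after 48 hours of single-concentration exposure. 100 means growth as in untreated cells, lower positive values show inhibition; negative values down to -100 show cell death.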 Values without a mark were called inactive. Activity calls are given as the source filed them. Rule for the calls: active = growth percent below 10; inactive = the rest.

These molecules were tested on HL-60(TB) leukemia (assay: NCI-60 one-dose screen, 48 h (100 = growth as untreated, 0 = no growth, -100 = all killed)). Conditions: 10 µM unless noted.
With `CNC(=O)c1cc(Oc2ccc3nc(NC(=O)c4cc(C(F)(F)F)cc(C(F)(F)F)c4)sc3c2)ccn1` the growth was -12.8% (active).
In the case of `CCCCOC(=O)c1ccc(NC(=O)C(C)N2CCOCC2)cc1` (centres undefined), the growth is reported as 82%.
`Cc1oc2c(Cc3ccc(NC(=O)c4ccc(Cl)cc4)cc3)ncnc2c1C(=O)NO` was tested, and the growth was 87.9%.
`COc1cc(-c2cc(C(=O)N3CCN(C(=O)c4ccccc4NCc4ccco4)CC3)nc3cc(-c4ccccc4)nn23)cc(OC)c1OC` showed a growth of 11.6%.
In the case of `COc1ccc2c(c1)C(Br)=C(CCO)C2c1ccccc1` (centres undefined), the growth is reported as 1.04% (active).
For `COc1ccc(C2=C(Nc3ccc(C(=O)Nc4ccccc4)cc3)C(=O)N(C)C2=O)cc1`, the growth was 69.9%.
In the case of `C=C1C(=O)O[C@H]2[C@H]1CC/C(COC(=O)NCc1ccc(Cn3c(=O)sn(CCCCC)c3=O)cc1)=C\CC[C@@]1(C)O[C@@H]21`, the growth is reported as -40.4% (active).
For `Cc1ccc(-c2nnc(SCc3nc(N)nc(Nc4ccccc4F)n3)n2-c2ccccc2)cc1`, the growth was -21.3% (active).
`Cc1ccc2nc(-[n+]3cc4ccccc4cc3C)ccc2c1` was tested, and the growth was 0.144% (active).
`COc1cc(OC)c2c(=O)c3c(CC=C(C)C)cc(OC)c(O)c3oc2c1` gave a growth of 96.7%.
`COc1ccc(-c2ncc(-c3ccccc3)[nH]2)cc1OC` was tested, and the growth was -30.2% (active).
Molecule `O=C(Nc1ncc(Cc2ccccc2)s1)c1ccc2c(c1)OCCCO2` has a growth of 11.8%.
Molecule `CCOc1cc(C2C(Cl)C(=O)N2n2cnnc2)ccc1O` (centres undefined) has a growth of 101%.
For `C=C(C)[C@@H]1CC[C@]2(c3nnc(-c4ccncc4)o3)CC[C@]3(C)[C@H](CC[C@@H]4[C@@]5(C)CCC(=O)NC(C)(C)[C@@H]5CC[C@]43C)[C@@H]12`, the growth was 115%.
`Cc1ccsc1/C=C/C1=NCCCN1C` showed a growth of 126%.
`CCN(CC)CCCC(C)Nc1ccc2cc(OC)ccc2n1` (centres undefined) gave a growth of 126%.
Molecule `N#Cc1c(N)n2c(nc1=Nc1ccc([N+](=O)[O-])cc1)sc1cc(Cl)ccc12` has a growth of 117%.
`CCCCCCCCCCC(C(O)c1ccccc1)N1CCCCC1` (centres undefined) was tested, and the growth was -28.5% (active).
For `COC(=O)c1c2c(c(C)[n+]([O-])c1C)C(=O)C=C(NCc1ccc(OC)cc1)C2=O`, the growth was -30.5% (active).
`Nc1ccc(N=Nc2ccccc2)cc1[N+](=O)[O-]` was tested, and the growth was 97.1%.
For `N#Cc1nn(-c2ccccn2)c(N)c1C#N`, the growth was 96.1%.
With `CCCCCCCCCC1=NC(C)(C)CN1C(C)(C)CO` the growth was -20.8% (active).
`C=C1C(=O)O[C@H]2[C@H]1CC/C(CNC(=O)/C=C/c1cccc(OC)c1)=C\CC[C@@]1(C)O[C@@H]21` was tested, and the growth was -35.4% (active).
With `COc1cc2c(cc1O)[C@@]1(C)[C@H](c3ccccc3Br)OC(=O)N1CC2` the growth was 73.3%.
For `O=C(/C=C\c1ccccc1)N1c2ccccc2CC1c1c[nH]c2ccccc12` (centres undefined), the growth was 73.5%.
In the case of `O=C(C=P(c1ccccc1)(c1ccccc1)c1ccccc1)CCl`, the growth is reported as -39.8% (active).
In the case of `CCOc1ccc(Nc2nc(-c3ccc4c(c3)NC(=O)CO4)cs2)cc1`, the growth is reported as 66.9%.
`CCN(CC)CCCC(C)Nc1c2c(nc3ccc(OC)cc13)CCCC2` (centres undefined) gave a growth of 80.3%.
`CSc1nc2c(c(=O)[nH]1)C(c1ccc(Cl)cc1)C1=C(N2)/C(=C/c2ccc(Cl)cc2)CNC1` (centres undefined) was tested, and the growth was 55.4%.
Work on `COc1ccc(C(=O)Nc2cccc(C3CCc4c(cc(OC)c(OC)c4OC)O3)c2)cc1` (centres undefined) yielded a growth of 10.7%.
`CCN(CC)CCCC(C)Nc1c2ccc(Cl)cc2nc2ccc(OC)cc12` (centres undefined) was tested, and the growth was 55.3%.
`O=C1C=C[C@]2(C[C@@H](c3cccc(C(F)(F)F)c3)O[C@@H](c3cccc(C(F)(F)F)c3)O2)O1` was tested, and the growth was 8.74% (active).
Molecule `COc1ccc(/C=C(\C#N)c2cc3ccccc3n2C(C)=O)cc1` has a growth of 83.2%.
Work on `COc1ccc2oc(=O)cc(CN3C(=O)S/C(=C\c4ccc(Cl)cc4)C3=O)c2c1` yielded a growth of 89.5%.
Work on `CC(C)(C)c1ccc(S(=O)(=O)Oc2ccc(NC(=O)C3CCCCC3)cc2)cc1` yielded a growth of 59.3%.
In the case of `CCN1C(=O)N(CC)C2C1NN=c1s/c(=C\c3ccc([N+](=O)[O-])cc3)c(=O)n12` (centres undefined), the growth is reported as -37.9% (active).
In the case of `NC(=O)CC1(c2ccccc2)CCCCC1`, the growth is reported as 98.4%.
With `CCOC(=O)C#Cc1c(C(=O)OCC)nnn1[C@@H]1O[C@H](COC(C)=O)[C@@H](OC(C)=O)[C@H]1OC(C)=O` the growth was 74%.
`O=C1C=CC(=O)N1c1ccc(O)cc1` gave a growth of 112%.
